Data: PubChem BioAssay (Tox21)
Values without a mark were called inactive. Inconclusive results are not listed. Entries that show only a call come without a potency. Calls of active or inactive are those of the source. Unless noted, the call rests on the fitted dose curve; in most records, active means well fitted curve in the direction sought with a large enough effect in the repeat runs; inconclusive means weak or mixed curves; inactive means no such curve, though single readings can be large; an effect the other way counts as inactive or inconclusive.

Tests used:
[1] = A CellTox Green Cytotoxicity Assay to monitor cytotoxicity in HepG2 cells - 8 hour (AID 1224890); further: nearly all actives have a fitted effect of over 45% in size
Summary of the method: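 HepG2 cells, 600/well, preincubated 5 h with CellTox Green dye, then exposed to Tox21 compounds in DMSO at 37 C for up to 40 h. Dead-cell DNA fluorescence read at the indicated time point.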

[2] = qHTS assay to identify small molecule antagonists of the estrogen receptor alpha (ER-alpha) signaling pathway using the BG1 cell line in the presence of 0.1 nM 17-beta-estradiol - cell viability counter screen (AID 1259241); further: nearly all actives have a fitted effect of over 40% in size
Summary of the method: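 Cytotoxicity counter-screen: live-cell protease activity measured by fluorescence (30 min reagent step) in the same wells. Cells were VM7Luc4E2 with endogenous ER-alpha and ERE-driven luciferase, treated 22 hr at 37C alongside 0.1 nM 17beta-estradiol final.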

[3] = qHTS assay to identify small molecule phospholipidosis (PLD) inducers (AID 1259344; active means well fitted curve in the direction sought with a large enough effect; an effect the other way counts as inactive or inconclusive)
Summary of the method: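 Fluorescent phospholipid staining (LipidTOX Red) measured by automated microscopy in fixed HepG2 cells after 24 h treatment; nuclei counterstained with Hoechst 33342; amiodarone as reference inducer.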

[4] = qHTS assay to identify small molecule HDAC inhibitors (AID 1259364); further: nearly all actives have a fitted effect of over 45% in size; further: potency means the concentration at half of the fitted maximal effect
Summary of the method: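 Wild-type HCT-116 cells, plated overnight at 37 C, exposed to compounds 2 hr at 37 C; luminogenic HDAC-Glo substrate then added 30 min at room temperature. Luminescence reports relative endogenous class I/II HDAC activity.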

[5] = qHTS assay to identify small molecule HDAC inhibitors - cell viability counter screen (AID 1259365); further: series mostly up to about 92 µM; nearly all actives have a fitted effect of over 50% in size
Summary of the method: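 CellTiter-Glo luminescence (30 min, room temperature) reported viability after a 2 h compound exposure at 37 C. Cells: wild-type HCT-116, 1,500 per well, seeded the night before.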

[6] = qHTS assay to identify small molecule antagonists of the androgen receptor (AR) signaling pathway using the MDA cell line in the presence of 0.5 nM R1881 - cell viability counter screen (AID 1259242); further: nearly all actives have a fitted effect of over 45% in size
Summary of the method: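 MDA-kb2 cells (MMTV-luciferase, AR/GR responsive) were treated with compounds plus 0.5 nM R1881 (final) for 16 hr at 37C, 0% CO2. Viability was then read in the same wells as live-cell protease fluorescence (CellTiter-Fluor, 30 min).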

[7] = target: Estrogen receptor (Homo sapiens) (UniProt P03372); assay: qHTS assay to identify small molecule antagonists of the estrogen receptor alpha (ER-alpha) signaling pathway using the BG1 cell line in the presence of 0.1 nM 17-beta-estradiol (AID 1259244); further: nearly all actives have a fitted effect of over 50% in size; further: potency means the concentration at half of the fitted maximal effect
Sequence of Estrogen receptor (Homo sapiens) (P03372 whole entry, looked up): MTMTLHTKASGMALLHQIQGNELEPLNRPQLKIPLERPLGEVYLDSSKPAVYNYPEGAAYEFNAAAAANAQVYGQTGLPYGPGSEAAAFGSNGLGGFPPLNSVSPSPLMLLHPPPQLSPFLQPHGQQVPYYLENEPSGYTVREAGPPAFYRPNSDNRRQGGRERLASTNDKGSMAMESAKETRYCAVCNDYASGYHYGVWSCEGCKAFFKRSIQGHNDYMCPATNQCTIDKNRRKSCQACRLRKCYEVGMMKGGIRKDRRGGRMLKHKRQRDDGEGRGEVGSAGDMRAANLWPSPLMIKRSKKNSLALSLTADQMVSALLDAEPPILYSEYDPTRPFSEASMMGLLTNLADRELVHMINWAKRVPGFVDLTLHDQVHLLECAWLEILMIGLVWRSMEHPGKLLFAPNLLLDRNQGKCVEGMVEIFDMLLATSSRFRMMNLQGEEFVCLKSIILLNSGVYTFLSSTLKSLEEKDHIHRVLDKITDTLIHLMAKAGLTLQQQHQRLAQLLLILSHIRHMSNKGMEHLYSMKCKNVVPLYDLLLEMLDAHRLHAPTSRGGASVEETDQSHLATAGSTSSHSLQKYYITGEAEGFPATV
Summary of the method: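 VM7Luc4E2 cells (endogenous full-length ER-alpha, 4×ERE-luciferase), kept 5 days in phenol red-free, charcoal-stripped FBS medium; 4,000 cells/well. Compounds added with 0.1 nM (final) 17beta-estradiol, 22 hr at 37C; luminescence read with ONE-Glo after 30 min.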

[8] = qHTS assay to identify small molecule agonists of the sonic hedgehog signaling (Shh) pathway - cell viability counter screen (AID 1259366); further: nearly all actives have a fitted effect of over 50% in size
Summary of the method: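 Cytotoxicity counter screen: CellTiter-Fluor reagent added after 23 h compound exposure, then 1 h at 37C and fluorescence read. Cells were 3T3 Gli1-Luc, seeded 2,000 per well and dosed 4 h post-plating.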

[9] = qHTS assay to identify small molecule antagonists of the sonic hedgehog signaling (Shh) pathway - cell viability counter screen (AID 1259367); further: nearly all actives have a fitted effect of over 55% in size
Summary of the method: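 Using CellTiter-Fluor, viability of Gli1-Luc reporter 3T3 cells is read by fluorescence in the wells used for the Shh luciferase assay. Treatment lasts 23 hr with conditioned medium, then reagent 1 hr at 37C.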

Row | SMILES | Potency [1] | Potency [2] | outcome [3] | Potency [4] | Potency [5] | Potency [6] | Potency [7] | Potency [8] | Potency [9]
1 | O=C(CCCN1CCN(c2ccc(F)cc2)CC1)NC1c2ccccc2CSc2ccccc21 (stereo not drawn) | inactive | inactive | inactive | inactive | inactive | – | – | – | –
2 | CC(=O)OCC(=O)[C@@]12OC(C)(C)O[C@@H]1C[C@H]1[C@@H]3C[C@H](F)C4=CC(=O)C=C[C@]4(C)[C@@]3(F)[C@@H](O)C[C@@]12C | inactive | – | inactive | inactive | inactive | inactive | inactive | inactive | inactive
3 | CC(COc1ccc(C(C)(C)C)cc1)OS(=O)OCCCl (stereo not drawn) | inactive | inactive | – | inactive | inactive | – | 1380 nM (active) | inactive | inactive
4 | C=CCOC(=O)/C=C\C(=O)OCC=C | inactive | inactive | – | inactive | inactive | – | inactive | inactive | inactive
5 | O=C(OCCOCCO)c1ccccc1Nc1cccc(C(F)(F)F)c1 | inactive | inactive | inactive | inactive | inactive | – | – | inactive | inactive
6 | CCCCCCCCCCCC(=O)[O][Sn]([CH2]CCC)([CH2]CCC)[O]C(=O)CCCCCCCCCCC | inactive | inactive | inactive | inactive | inactive | – | – | – | inactive
7 | CC(C)OCC1CO1 (stereo not drawn) | inactive | inactive | – | inactive | inactive | – | inactive | inactive | –
8 | C/C=C(\C)C(=O)OCCC(C)CCC=C(C)C (stereo not drawn) | inactive | – | – | – | inactive | – | – | inactive | inactive
9 | Nc1ccc(S(=O)(=O)O)c(N)c1 | inactive | – | – | inactive | inactive | inactive | inactive | inactive | inactive
10 | Brc1cc(-c2ccc(Br)c(Br)c2Br)cc(Br)c1Br | inactive | – | – | inactive | inactive | – | inactive | inactive | inactive
11 | O=C(Nc1ccccc1)Nc1ccccc1 | inactive | – | – | 1540 nM (active) | inactive | inactive | inactive | inactive | inactive
12 | CO[Si](C)(OC)OC | inactive | – | – | – | inactive | inactive | inactive | inactive | inactive
13 | CCOC(=O)/C=C/C(=O)O | inactive | – | – | inactive | inactive | inactive | inactive | inactive | inactive
14 | CCCCN(CCCC)C(=S)SSC(=S)N(CCCC)CCCC | inactive | – | – | inactive | inactive | – | inactive | – | inactive
